Test results: ChEMBL document CHEMBL4513149, “CO-ADD screening of MMV (CH) - MMV compounds” (2021)
Potency and affinity values are given separately.

Key:
Klebsiella pneumoniae = settings: Concentration 20 uM; ASSAY_TEST Inhibition of Bacterial Growth; detection method Absorption (OD600); MEDIA CAMHB; plate type 384well; NBS; CORNING #3640; time 18 hr
Candida albicans = settings: 20 µM
Cryptococcus neoformans = settings: Concentration 20 uM; ASSAY_TEST Inhibition of Fungal Growth; detection method Resazurin; Absorption (OD600-OD570); plate type 384well; NBS; CORNING #3640

Row | Compound | Inhibition (Klebsiella pneumoniae) [%] | Inhibition (Candida albicans) [%] | Inhibition (Cryptococcus neoformans) [%]
1 | O=C(Nc1cnc2ccccc2c1)c1cccc(-n2cnnn2)c1 | 8.59 | 4.47 | -9.7
2 | Cc1cc(O)nc(-n2nc(C)cc2C)n1 | 12 | 69.6 | -1.19
3 | Cc1nnc(NCc2cccc(Cl)c2)c2ccccc12 | 13.85 | 3.34 | -11.95
4 | CCOc1ccc(-c2nc(CNCCc3ccc(F)cc3)cs2)cc1 | 12.06 | 7.53 | -5.87
5 | OCCc1ccc(Nc2nccc(-c3nnc4ccccn34)n2)cc1 | 15.28 | 3.06 | -9.75
6 | NCCC(O)C(=O)N[C@@H]1C[C@H](N)[C@@H](OC2O[C@H](CN)[C@@H](O)[C@H](O)[C@H]2O)[C@H](O)C1OC1O[C@H](CO)[C@@H](O)[C@H](N)[C@H]1O.O=S(=O)(O)O.O=S(=O)(O)O (stereo partly drawn) | 11.78 | 2.46 | -2.57
7 | Cc1nc(-c2ccccn2)nc(NCCc2ccc(S(C)(=O)=O)cc2)c1Cl | 10.15 | 4.79 | 2.36
8 | COc1ccc(Cl)cc1NC(=O)CN(C)C(=O)c1cnn(-c2ccccc2)n1 | 9.17 | 6.95 | -5.87
9 | CC(C)(C)OC(=O)N1CCN(c2cc(-c3ccc(Oc4ccccc4)cc3)n[nH]2)CC1 | 20.96 | 5.58 | -7.43
10 | Cc1cc(C(=O)Nc2ccc(-c3ccccc3)cc2)no1 | 16.31 | 4.46 | -3.33
11 | COc1cccc2c(C)nc(N=C(N)N)nc12.O=C(O)C(F)(F)F.O=C(O)C(F)(F)F | 9.38 | 2.56 | -13.06
12 | Cc1cccc(NC(=O)c2cc(S(=O)(=O)N(C)c3ccc(F)cc3)ccc2Cl)n1 | 14.02 | 9.46 | -4.89
13 | CCC(Sc1nc2ccccc2o1)C(=O)Nc1nnc(C)s1 (stereo not drawn) | -2.47 | 4.83 | -9.17
14 | CC(C)(C)n1nc(-c2ccccc2)c2c(N)ncnc21 | 1.67 | 1.46 | -15.8
15 | CN1CCC(NCc2cccc(-c3ccc(S(=O)(=O)NCc4ccccc4)cc3)c2)CC1 | 9.08 | 3.63 | -7.83
16 | CC1CS(=O)(=O)CCN1/N=C/c1ccc([N+](=O)[O-])o1 (stereo not drawn) [NIFURTIMOX] | 15.43 | 4.12 | 5.99

Row | Compound | Inhibition (Klebsiella pneumoniae) [%] | Inhibition (Candida albicans) [%] | Inhibition (Cryptococcus neoformans) [%]
17 | CN1CCC(c2cc(-c3ccncc3)c(-c3ccc(F)cc3)[nH]2)CC1 | 5.43 | 0.45 | 8.69
18 | COc1ccc(Cn2cnc3c(-c4ccco4)nc(Cl)nc32)cc1 | 18.21 | 6.94 | -6.4
19 | CC1CCCN(C(=O)C(C)Nc2cc(Cl)ccc2N2CCOCC2)C1 (stereo not drawn) | 10.27 | 5.64 | -4.76
20 | Cc1ccc(Oc2ccc(NC(=O)CNc3ccccc3N3CCCC3=O)cc2)cc1 | 9.79 | 2.74 | -10.82
21 | Clc1ccc(CCNc2cc(-c3ccccc3)nc3ncnn23)cc1 | 8.91 | 16.3 | -16.06
22 | COc1cc(NC(=O)Cc2nn(C)c(=O)c3ccccc23)ccc1Cl | 12.64 | 6.72 | -0.85
23 | CCCc1ccc(S(=O)(=O)Nc2ccc(CN3CCN(CC4CC4)CC3)cc2)cc1 | 16.66 | 4.6 | -0.39
24 | Cc1cc(OCC(=O)Nc2ccc(C(C)C)cc2)n(C)c(=O)c1C#N | -7.95 | 4.91 | 4.44
25 | Cc1nn(C)cc1C(C)Nc1nncc(-c2ccc(C(F)(F)F)cc2)n1 (stereo not drawn) | 3.18 | 3.9 | -5.79
26 | CCc1ccc(C(NCc2nc(N)nc(N(C)C)n2)C(C)C)cc1 (stereo not drawn) | -6.55 | 5.01 | -4.27
27 | O=C(C1CCN(c2nnnn2-c2ccccc2)CC1)N1CCc2ccccc2C1 | 12.73 | 2.89 | -8.99
28 | O=C(c1cc2ccccc2o1)N1CCN(Cc2ccc3c(c2)OCO3)CC1 | 9.23 | -0.54 | -15.32
29 | CNc1nnc(Sc2cnn(-c3ccccc3)c(=O)c2Cl)s1 | 0.48 | 4.99 | -9.44
30 | CCc1ccc(S(=O)(=O)Nc2cc(CN3CCN(CCC(C)C)CC3)ccc2C)cc1 | 18.36 | 4.16 | -6.26
31 | CC(C)(C)CN1C(=O)C(c2ccccc2)(c2ccccc2)N=C1N | 14.16 | 3.38 | 1.98
